According to PubChem BioAssay AID1159580 (chemical genetic matrix, 2015):
In all, about 5,500 compounds went through this assay and about 2,000 (36%) were called active. Inconclusive results (about 18%) are left out. Cut-off read from the data, not from the text of the source: active = normalized growth mostly below about 0.91 (no sharp cut-off); inconclusive = no clear call, values can overlap the other calls; inactive = mostly above about 0.92. The list shows a part of the results.

Assay: chemical genetic growth profiling, strain panel (AID 1159580);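 note: tested at 20 µM; growth read once vehicle control cultures reached saturation at 30 °C; 1 = growth at the plate median or of vehicle wells; lower values mean less growth of the strain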
Conditions: growth OD

Measured: normalized growth

CC(=O)O[C@@H]1CC2C(C)(C)[C@H](O)CC[C@]2(C)C2CC[C@@]3(C)[C@H](c4ccoc4)OC(=O)C4OC43[C@@]21C (some centres not stated)
inactive: S. cerevisiae deletion strains, locus YJR066W, strain TOR1, active compounds read low 1 | S. cerevisiae deletion strains, locus YJR075W, strain HOC1, active compounds read low 1 | S. cerevisiae deletion strains, locus YKL009W, strain mrt4, active compounds read low 0.963 | S. cerevisiae deletion strains, locus YKL068W, active compounds read low 0.991 | S. cerevisiae deletion strains, locus YKL085W, strain MDH1 (second series), active compounds read low 0.99 | S. cerevisiae deletion strains, locus YKL085W, strain MDH1, active compounds read low 0.99 | S. cerevisiae deletion strains, locus YKL160W, strain elf1, active compounds read low 0.989 | S. cerevisiae deletion strains, locus YKR001C, strain vps1, active compounds read low 0.969 | S. cerevisiae deletion strains, locus YKR026C, strain gcn3, active compounds read low 0.992 | S. cerevisiae deletion strains, locus YKR091W, strain srl3, active compounds read low 1.01 | S. cerevisiae deletion strains, locus YLL001W, strain dnm1, active compounds read low 1.03 | S. cerevisiae deletion strains, locus YLL026W, active compounds read low 1.01 | S. cerevisiae deletion strains, locus YLL041C, strain sdh2, active compounds read low 1.01 | S. cerevisiae deletion strains, locus YLR027C, strain aat2, active compounds read low 1.01 | S. cerevisiae deletion strains, locus YLR039C, strain RIC1, active compounds read low 1.01 | S. cerevisiae deletion strains, locus YLR058C, strain SHM2, active compounds read low 1 | S. cerevisiae deletion strains, locus YLR102C, strain apc9, active compounds read low 0.989 | S. cerevisiae deletion strains, locus YLR113W, strain HOG1, active compounds read low 1.08 | S. cerevisiae deletion strains, locus YLR221C, strain rsa3, active compounds read low 1.02 | S. cerevisiae deletion strains, locus YLR258W, strain gsy2, active compounds read low 1.02 | S. cerevisiae deletion strains, locus YLR262C, strain YPT6 (second series), active compounds read low 1 | S. cerevisiae deletion strains, locus YLR262C, strain YPT6, active compounds read low 1.05 | S. cerevisiae deletion strains, locus YLR268W, strain sec22, active compounds read low 0.984 | S. cerevisiae deletion strains, locus YLR320W, strain mms22, active compounds read low 1.03 | S. cerevisiae deletion strains, locus YLR342W, strain FKS1 (second series), active compounds read low 1.06 | S. cerevisiae deletion strains, locus YLR342W, strain FKS1, active compounds read low 1.01 | S. cerevisiae deletion strains, locus YLR357W, strain rsc2, active compounds read low 1.03 | S. cerevisiae deletion strains, locus YLR370C, strain arc18, active compounds read low 1.01 | S. cerevisiae deletion strains, locus YLR371W, strain rom2, active compounds read low 0.975 | S. cerevisiae deletion strains, locus YLR384C, strain iki3, active compounds read low 1.02 | S. cerevisiae deletion strains, locus YLR418C, strain cdc73, active compounds read low 0.984 | S. cerevisiae deletion strains, locus YML016C, strain PPZ1, active compounds read low 0.982 | S. cerevisiae deletion strains, locus YML032C, strain rad52, active compounds read low 0.975 | S. cerevisiae deletion strains, locus YML120C, strain ndi1, active compounds read low 1.03 | S. cerevisiae deletion strains, locus YML124C, strain tub3, active compounds read low 0.988 | S. cerevisiae deletion strains, locus YMR058W, strain fet3, active compounds read low 1.03 | S. cerevisiae deletion strains, locus YMR078C, strain ctf18, active compounds read low 0.972 | S. cerevisiae deletion strains, locus YMR125W, strain sto1, active compounds read low 1 | S. cerevisiae deletion strains, locus YMR129W, active compounds read low 1 | S. cerevisiae deletion strains, locus YMR205C, strain PFK2, active compounds read low 1.04 | S. cerevisiae deletion strains, locus YMR223W, strain ubp8, active compounds read low 0.995 | S. cerevisiae deletion strains, locus YMR231W, strain pep5, active compounds read low 1.01 | S. cerevisiae deletion strains, locus YMR307W, strain GAS1, active compounds read low 0.977 | S. cerevisiae deletion strains, locus YNL067W, strain RPL9B, active compounds read low 1.02 | S. cerevisiae deletion strains, locus YNL071W, strain lat1, active compounds read low 0.994 | S. cerevisiae deletion strains, locus YNL128W, strain TEP1, active compounds read low 0.975 | S. cerevisiae deletion strains, locus YNL153C, strain GIM3, active compounds read low 1.01 | S. cerevisiae deletion strains, locus YNL183C, strain NPR1, active compounds read low 1.01 | S. cerevisiae deletion strains, locus YNL209W, strain ssb2, active compounds read low 1.01 | S. cerevisiae deletion strains, locus YNL233W, strain BNI4, active compounds read low 1.04 | S. cerevisiae deletion strains, locus YNL248C, strain rpa49, active compounds read low 0.979 | S. cerevisiae deletion strains, locus YNL250W, strain rad50, active compounds read low 1 | S. cerevisiae deletion strains, locus YNL271C, strain bni1, active compounds read low 0.991 | S. cerevisiae deletion strains, locus YNL298W, strain CLA4, active compounds read low 0.992 | S. cerevisiae deletion strains, locus YNL307C, strain MCK1, active compounds read low 0.995 | S. cerevisiae deletion strains, locus YNL322C, strain KRE1 (second series), active compounds read low 1.01 | S. cerevisiae deletion strains, locus YNL322C, strain KRE1, active compounds read low 1.01 | S. cerevisiae deletion strains, locus YNR049C, strain mso1, active compounds read low 1.01 | S. cerevisiae deletion strains, locus YNR052C, strain pop2, active compounds read low 0.997 | S. cerevisiae deletion strains, locus YOL012C, strain htz1 1.17 | S. cerevisiae deletion strains, locus YOL147C, strain pex11, active compounds read low 0.992 | S. cerevisiae deletion strains, locus YOR001W, strain rrp6, active compounds read low 0.994 | S. cerevisiae deletion strains, locus YOR061W, strain CKA2, active compounds read low 0.94 | S. cerevisiae deletion strains, locus YOR069W, strain VPS5, active compounds read low 1 | S. cerevisiae deletion strains, locus YOR070C, strain gyp1, active compounds read low 1.01 | S. cerevisiae deletion strains, locus YOR080W, strain dia2, active compounds read low 1.01 | S. cerevisiae deletion strains, locus YOR083W, strain WHI5, active compounds read low 0.979 | S. cerevisiae deletion strains, locus YOR106W, strain vam3, active compounds read low 1 | S. cerevisiae deletion strains, locus YOR136W, strain idh2, active compounds read low 0.998 | S. cerevisiae deletion strains, locus YOR144C, strain elg1, active compounds read low 0.984 | S. cerevisiae deletion strains, locus YOR184W, strain ser1, active compounds read low 0.975 | S. cerevisiae deletion strains, locus YOR231W, strain MKK1, active compounds read low 1.09 | S. cerevisiae deletion strains, locus YOR265W, strain rbl2, active compounds read low 1.01 | S. cerevisiae deletion strains, locus YOR270C, strain vph1, active compounds read low 0.912 | S. cerevisiae deletion strains, locus YOR290C, strain snf2, active compounds read low 0.985 | S. cerevisiae deletion strains, locus YOR316C, strain cot1, active compounds read low 0.977 | S. cerevisiae deletion strains, locus YPL051W, strain arl3, active compounds read low 1 | S. cerevisiae deletion strains, locus YPL078C, strain atp4, active compounds read low 0.973 | S. cerevisiae deletion strains, locus YPL106C, strain sse1, active compounds read low 1.03 | S. cerevisiae deletion strains, locus YPL240C, strain hsp82, active compounds read low 1 | S. cerevisiae deletion strains, locus YPL256C, strain CLN2, active compounds read low 1.08 | S. cerevisiae deletion strains, locus YPR119W, strain clb2, active compounds read low 0.992 | S. cerevisiae deletion strains, locus YPR141C, strain kar3, active compounds read low 0.962 | S. cerevisiae deletion strains, locus YPR163C, strain tif3, active compounds read low 0.984 | S. cerevisiae deletion strains, locus YPR167C, strain met16, active compounds read low 0.998 | S. cerevisiae deletion strains, strain wtn01, active compounds read low 0.959 | S. cerevisiae strains, strain wild type, active compounds read low 1
